# Results as given in PubChem BioAssay (NCATS).
# Unmarked numbers belong to inactive results. Inconclusive results are not listed. A call without a number means that no potency is given here. Activity calls are given as the source filed them. Calls follow the shape of the dose curve; as a rule, active = well fitted curve in the direction sought with a large enough effect; inconclusive = small, poorly fitted or top-dose-only effect, or another doubt; inactive = no such curve, though single readings can be large; an effect the other way counts as inactive or inconclusive.
# Experiments:
# [1] = molecular target: Glutathione peroxidase 1 (Homo sapiens) (UniProt P07203); experiment: Primary qHTS Assay for Inhibitors of Recombinant Selenoprotein Glutathione Peroxidase 1 (GPX1) (AID 1845191); conditions: recombinant GPX1, GR-coupled NADPH fluorescence, 15 min; series mostly up to 48.8 µM; also: nearly all actives have a fitted effect of over 65% in size
# Glutathione peroxidase 1 (Homo sapiens), sequence (P07203 whole entry, looked up): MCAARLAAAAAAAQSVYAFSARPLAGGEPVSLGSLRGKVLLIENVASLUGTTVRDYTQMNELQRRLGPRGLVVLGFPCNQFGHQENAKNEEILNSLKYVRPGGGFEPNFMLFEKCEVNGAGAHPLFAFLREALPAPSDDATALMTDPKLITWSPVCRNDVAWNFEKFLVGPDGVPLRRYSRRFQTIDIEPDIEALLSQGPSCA
# Procedure, shortened: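 GPX1 10 nM, GR 100 nM, GSH 1 mM, NADPH 0.5 mM, CHP 0.5 mM (final). 30-min cpd preincubation, RT. Ex340/Em450 read t=0, t=15 min.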
# [2] = molecular target: Phospholipid hydroperoxide glutathione peroxidase GPX4 (Homo sapiens) (UniProt P36969); experiment: Primary qHTS Assay for Inhibitors of Recombinant Selenoprotein Glutathione Peroxidase 4 (GPX4) (AID 1845192); conditions: recombinant GPX4, GR-coupled NADPH fluorescence, 15 min; series mostly up to 50 µM; also: nearly all actives have a fitted effect of over 65% in size
# Phospholipid hydroperoxide glutathione peroxidase GPX4 (Homo sapiens), sequence (P36969 whole entry, looked up): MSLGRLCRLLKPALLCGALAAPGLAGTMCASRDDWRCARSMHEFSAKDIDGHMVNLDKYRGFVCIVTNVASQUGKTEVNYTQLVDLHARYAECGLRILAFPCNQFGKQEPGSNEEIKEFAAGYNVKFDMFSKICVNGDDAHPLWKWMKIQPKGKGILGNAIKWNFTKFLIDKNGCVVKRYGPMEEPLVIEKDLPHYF
# Procedure, shortened: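 qHTS, GR-coupled: GPX4 200 nM + cpd 30 min RT → GSH 1 mM, NADPH 0.5 mM, GR 100 nM → CHP 0.5 mM start; fluor 340/450 at t0 and t15 min; no-enzyme wells as control.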
# [3] = molecular target: Luciferin 4-monooxygenase (Photinus pyralis) (UniProt P08659); experiment: Primary firefly luciferase (FLuc) qHTS assay for identification of artifact compounds. (AID 1845220); conditions: purified firefly luciferase, luminescence, 5 min; series mostly up to 54.1 µM; also: nearly all actives have a fitted effect of over 60% in size; also: potency is read from the fitted curve at half-maximal effect
# Procedure, shortened: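 In this counter-screen for luciferase artifacts, test compounds met substrate (10 uM each luciferin and ATP) before 10 nM enzyme started the reaction. Light output was measured 5 min later.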
# [4] = Primary fluorescence-based thiol-reactive (MSTI) qHTS assay for identification of artifact compounds. (AID 1845221); conditions: MSTI thiol-reactivity probe, 1 h; series mostly up to 53.8 µM; also: nearly all actives have a fitted effect of over 65% in size; also: potency is read from the fitted curve at half-maximal effect;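 as to activity change, negative = thiol reactive: thiol-reactive compounds lower the probe fluorescence signal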
# Procedure, shortened: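 Curve-fitted percent inhibition (4-parameter Hill) derived from fluorescence, Ex 525/Em 598 nm, scaled with Acetyl-MSTI and MSTI; 1 h incubation at room temperature.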
# [5] = test system: Nanoluciferase (engineered Oplophorus gracilirostris luciferase); experiment: Primary Nanoluciferase (NLuc) qHTS assay for identification of artifact compounds. (AID 1845222); conditions: NLuc-conditioned medium, Nano-Glo luminescence, 5 min; series mostly up to 54.1 µM; also: potency is read from the fitted curve at half-maximal effect;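 as to activity, negative = inhibition: NLuc secreted into diluted conditioned medium of S16 cells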
# Procedure, shortened: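 Using secreted nanoluciferase in S16 culture medium (0.22 um filtered, 1:55 dilution), compounds were preincubated 15 min at RT. Signal was generated with Nano-Glo reagent (1:100) over 5 min.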
# [6] = Primary redox qHTS assay for identification of artifact compounds. (AID 1845223); conditions: Amplex Red/HRP redox cycling with DTT, fluorescence; series mostly up to 53.8 µM
# Procedure, shortened: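 Redox-cycling detection via DTT (250 uM final) oxidation coupled to Amplex Red (25 uM)/HRP (250 mU/mL) in HBSS. 15 min preincubation plus 30 min after DTT, room temperature. Ex/Em 525/598 nm; 4-parameter Hill fit against DMSO and 10 uM DA3003.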
structure (smiles),measurement,setting,value
O=C(NCC1CCN(Cc2cccc(Cl)c2)CC1)[C@@H]1CCCN(c2ncnc3c2nc2n3CCCC2)C1,Potency,[1],inactive
same,Potency,[2],inactive
same,Potency,[3],inactive
same,Potency,[4],inactive
same,Potency,[5],inactive
CC(=O)c1c(C)cc2cccc(O)c2c1O[C@@H]1O[C@H](CO)[C@@H](O)[C@H](O)[C@H]1O,Potency,[1],inactive
same,Potency,[2],inactive
same,Potency,[3],inactive
same,Potency,[4],5.21 µM (active)
same,Potency,[5],inactive
Cc1ccc(C)c(NC(=O)[C@@H]2CCCN2S(=O)(=O)c2cccc3cccnc23)c1,Potency,[1],inactive
same,Potency,[2],inactive
same,Potency,[3],inactive
same,Potency,[4],inactive
same,Potency,[5],inactive
CC1CCC/C=C/C(=O)c2c(O)cc(O)cc2CC(=O)O1 (stereo unspecified),Potency,[1],inactive
same,Potency,[2],inactive
same,Potency,[3],inactive
same,Potency,[4],11.9 µM (active)
same,Potency,[5],inactive
COc1cc(O)c2c(c1)/C=C/C[C@H](O)[C@H](O)C(=O)/C=C\C[C@H](C)OC2=O,Potency,[1],inactive
same,Potency,[2],inactive
same,Potency,[3],inactive
same,Potency,[4],inactive
same,Potency,[5],inactive
CC(C)=CCCC1(C)C2CCC1(C)C(O)C2 (stereo unspecified),Potency,[1],inactive
same,Potency,[2],inactive
same,Potency,[3],inactive
same,Potency,[4],29.9 µM (active)
same,Potency,[5],inactive
CCC/C=C/C(=O)O[C@H]1CC(C)(C)CC2[C@@]13[C@H](O)C[C@]1(C)[C@@]2(CCC2[C@@]4(C)CC[C@H](O[C@@H]5O[C@H](C(=O)O)[C@@H](O)[C@H](O[C@@H]6O[C@H](CO)[C@H](O)[C@H](O)[C@H]6O[C@@H]6O[C@@H](C)[C@H](O)[C@@H](O)[C@H]6O[C@@H]6OC[C@](O)(CO)[C@H]6O)[C@H]5O[C@@H]5O[C@H](CO)[C@H](O)[C@H](O)[C@H]5O)C(C)(C)C4CC[C@]21C)O[C@H]3O (stereo partly specified),outcome,[1],inactive [at 9.52 µM]
same,"activity change, negative = inhibition",[2],-7.28% [at 9.73 µM]
same,"activity change, negative = inhibition",[3],0.937% [at 11.6 µM]
same,"activity change, negative = thiol reactive",[4],163% [at 11.5 µM]
same,"activity, negative = inhibition",[5],2.33% [at 11.6 µM]
COC1CC(O[C@H]2CC[C@]3(C)C4CC[C@@]5(C)C(=O)[C@]4(CC[C@@H]3C2)CC[C@@H]5C2=CC(=O)OC2)OC(C)C1OC1OC(COC2OC(CO)C(O)C(O)C2O)C(O)C(O)C1O (stereo partly specified),Potency,[1],inactive
same,Potency,[2],inactive
same,outcome,[3],inactive [at 11.6 µM]
same,"activity change, negative = thiol reactive",[4],91.7% [at 11.5 µM]
same,"activity, negative = inhibition",[5],0% [at 11.6 µM]
C[C@@H]1O[C@@H](O[C@H]2CC[C@@]3(C)C(CC[C@]4(C)C3CC=C3[C@@H]5CC(C)(C)CC[C@]5(C(=O)O[C@@H]5O[C@H](CO)[C@@H](O)[C@H](O)[C@H]5O)CC[C@]34C)[C@]2(C)CO)[C@H](O)[C@H](O[C@@H]2O[C@H](CO)[C@@H](O)[C@H](O)[C@H]2O)[C@H]1O (stereo partly specified),Potency,[1],inactive
same,Potency,[2],inactive
same,outcome,[3],inactive [at 11.6 µM]
same,"activity change, negative = thiol reactive",[4],278% [at 11.5 µM]
same,"activity, negative = inhibition",[5],2.95% [at 11.6 µM]
CCc1c[nH]c2ncnc(N3CC[C@](N)(CNC(=O)c4ccc(F)cc4F)C3)c12,Potency,[1],inactive
same,Potency,[2],inactive
same,Potency,[3],inactive
same,Potency,[4],inactive
same,Potency,[5],inactive
COc1cc(N2CCC(O)CC2)ccc1Nc1nc(Nc2ccccc2S(=O)(=O)C(C)C)c2[nH]cnc2n1,Potency,[1],inactive
same,Potency,[2],inactive
same,Potency,[3],inactive
same,Potency,[4],1.68 µM (active)
same,Potency,[5],inactive
Cc1nc(NC(=O)N2CCC[C@H]2C(N)=O)sc1-c1ccnc(C(C)(C)C(F)(F)F)c1,Potency,[1],inactive
same,Potency,[2],inactive
same,Potency,[3],inactive
same,Potency,[4],inactive
same,Potency,[5],inactive
COc1ccc(NC(=O)c2ccc(-c3ccc(-c4nnc(C)o4)cc3C)cc2)cc1N1CCN(C)CC1,Potency,[1],inactive
same,Potency,[2],inactive
same,Potency,[3],inactive
same,Potency,[4],inactive
same,Potency,[5],1.51 µM (active)
CCc1cc2c(cc1CC)CC(NCC(O)c1ccc(O)c3[nH]c(=O)ccc13)C2 (stereo unspecified),Potency,[1],inactive
same,Potency,[2],inactive
same,Potency,[3],inactive
same,Potency,[4],inactive
same,Potency,[5],inactive
CNCCN1CCC(c2cc(CN(C)C(=O)c3cccc(Oc4ccccc4)c3)ccn2)CC1,Potency,[1],inactive
same,Potency,[2],inactive
same,Potency,[3],inactive
same,Potency,[4],inactive
same,Potency,[5],inactive
C[C@@H](NC(=O)[C@H](O)c1cc(F)cc(F)c1)C(=O)N[C@@H]1C(=O)N(C)c2ccccc2-c2ccccc21,Potency,[1],inactive
same,Potency,[2],inactive
same,Potency,[3],inactive
same,Potency,[4],inactive
same,Potency,[5],inactive
C=C[C@@]1(C)C=C2C(=O)C(O)=C3[C@](C)(C(=O)O)CC[C@@H]4C[C@]34[C@]2(O)C(=O)C1,Potency,[1],inactive
same,Potency,[2],inactive
same,Potency,[3],inactive
same,Potency,[4],13.1 µM (active)
same,Potency,[5],inactive
CCCOc1ccc(CCc2nc3cc(-c4c(C)noc4C)ccc3n2CCN2CCOCC2)cc1,Potency,[1],inactive
same,Potency,[2],inactive
same,Potency,[3],inactive
same,Potency,[4],inactive
same,Potency,[5],inactive
C=C1CC2[C@@]3(C)C=CC(=O)C(C)(C)C3=C(O)C(=O)[C@@]2(C)C2(C(=O)OC)C(=O)C(C)OC(=O)[C@@]12C (stereo partly specified),Potency,[1],inactive
same,Potency,[2],inactive
same,Potency,[3],inactive
same,Potency,[4],inactive
same,Potency,[5],inactive
COc1ccc2nccc(C(=O)CC[C@@H]3CCN(CC#Cc4cc(F)cc(F)c4F)C[C@@H]3C(=O)O)c2c1,Potency,[1],inactive
same,Potency,[2],inactive
same,Potency,[3],inactive
same,Potency,[4],inactive
same,Potency,[5],inactive
Cc1cc(F)c(C(=O)Nc2cccc(-c3nncn3C(C)C)n2)cc1-n1cnc(C2CC2)c1,Potency,[1],inactive
same,Potency,[2],inactive
same,Potency,[3],inactive
same,Potency,[4],inactive
same,Potency,[5],inactive
Cc1nc2ccc(-n3ncc(C(=O)c4cc5ccccc5[nH]4)c3N)cc2[nH]1,Potency,[1],inactive
same,Potency,[2],inactive
same,Potency,[3],3.38 µM (active)
same,Potency,[4],inactive
same,Potency,[5],inactive
same,Potency,[6],inactive
CN1CCN(c2ccc(OC(F)(F)F)c(Nc3ncc4c(n3)-c3c(c(C(N)=O)nn3CCO)CC4)c2)CC1,Potency,[1],inactive
same,Potency,[2],inactive
same,Potency,[3],inactive
same,Potency,[4],inactive
same,Potency,[5],inactive
CCCc1cc(C)[nH]c(=O)c1CNC(=O)c1cc(-c2ccnc(N3CCN(C)CC3)c2)cc2c1cnn2C(C)C,Potency,[1],inactive
same,Potency,[2],inactive
same,Potency,[3],inactive
same,Potency,[4],inactive
same,Potency,[5],inactive
Cc1noc(-c2ccc(-c3ccc(CC(=O)O)cc3)cc2)c1NC(=O)O[C@H](C)c1ccccc1Cl,Potency,[1],inactive
same,Potency,[2],inactive
same,Potency,[3],inactive
same,Potency,[4],inactive
same,Potency,[5],9.53 µM (active)
